# In all, about 33,000 sequences were measured (“E-score (dimensionless, -0.5 to 0.5)”: median about -0.058, highest 2% from about 0.35 on). This is one part of a sample in which the highest values are shown more often than they occur.
# System: MvaT
# Assay: PBM 8-mer E-score (mean of HK and ME arrays) (E-score (dimensionless, -0.5 to 0.5)); higher = stronger relative binding preference
# Protocol: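 Protein binding microarray: GST-tagged full-length MvaT (P. aeruginosa PAO1) bound to two universal double-stranded 60-mer arrays (ME and HK), each with a constant 25-mer primer and a variable 35-mer region covering all 8-mers. The 8-mer E-score (rank-based, range -0.5 to 0.5, >0.45 = specific binding) is the mean of the two arrays.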
row,Sequence,PBM 8-mer E-score
1,AGCCTGTA,-0.00993
2,ACATATTG,0.281
3,GACTTATC,0.0104
4,CGTGCGCC,-0.27
5,AGTATACC,0.234
6,AACTTATG,0.372
7,GGGCCACC,-0.382
8,ACAAGTTA,0.338
9,AGTTATAC,0.393
10,AGTCCAAT,0.0865
11,AAGTTCCA,0.2
12,CATAAGGA,-0.0113
13,GAAACAAA,0.271
14,GTTATAGA,0.222
15,CAATTCAC,0.0398
16,CGTGAAGC,-0.218
17,AGCACAGG,-0.197
18,CCCTTCGC,-0.248
19,TACGACAA,0.131
20,ACTAACTG,0.191
21,CTAGTTAA,0.36
22,CCCACACC,0.0355
23,AACCCATT,0.0496
24,AGATAAAG,0.0927
25,CAGGACAC,-0.248

row,Sequence,PBM 8-mer E-score
1,AAAGTTTA,0.353
2,GATTATCC,0.209
3,GATAATGA,0.225
4,AGTCCAGA,-0.101
5,TATAAATA,0.426
6,CCGCCGGC,-0.321
7,CTAGTATC,-0.0351
8,AACACCCG,0.00525
9,TGAAATAA,0.314
10,TCTTATAA,0.369
11,AAATTACC,0.212
12,AACTAGGA,0.0115
13,GTGTTAAA,0.177
14,AGAGATGC,-0.101
15,AATTAGAT,0.284
16,CTGTAATC,0.0848
17,TATGGACA,0.0866
18,GTCCAATA,0.0714
19,TGCTTTAA,0.094
20,GAGATATA,0.303
21,ATTTAAAA,0.377
22,ATCATAAA,0.308
23,TAGCATCA,0.0156
24,AAAATAAC,0.378
25,CTATTTTA,0.261

row,Sequence,PBM 8-mer E-score
1,TACTCTGA,-0.066
2,ATAAAAAG,0.348
3,TACTATAA,0.387
4,CATTATAC,0.295
5,CTTCTTTC,0.015
6,CAGTTATG,0.189
7,AACAATCT,0.0729
8,TAGAAAAA,0.0922
9,TAACAATA,0.394
10,CTAAGCAC,-0.0271
11,ACAATAAC,0.324
12,CATATCAA,0.174
13,ACGCTCTC,-0.273
14,AGCAAGAG,-0.0917
15,CTGATGCC,-0.231
16,TAATTATA,0.462
17,AACATGTA,0.347
18,CACGCCAG,-0.233
19,GCCTAAAA,-0.0431
20,ACAGCAAG,-0.0242
21,ATCTCGAA,-0.0688
22,CTACCTAC,-0.00994
23,GAATAAAA,0.354
24,CTTGCCCA,-0.191
25,GATTTTTA,0.133

row,Sequence,PBM 8-mer E-score
1,AGTTAAAA,0.37
2,AGTATTAA,0.328
3,AATATACA,0.413
4,AATGTTAG,0.209
5,GGTATAAA,0.339
6,GATATCAA,0.25
7,AGGTGCAT,-0.0802
8,CAAGTAGA,0.141
9,AGTATTTG,0.308
10,CTGAATTA,0.266
11,CATTAAAA,0.201
12,AGCGTCGC,-0.197
13,CCCGGCCC,-0.325
14,TAAACTTA,0.352
15,CTCCCTAA,-0.204
16,TACTATCA,0.276
17,AATTACGT,0.263
18,CTTTTTAA,0.213
19,AGTCAGAG,-0.21
20,TACCTCAA,0.05
21,ACGGTAAT,0.18
22,CCACGACA,0.011
23,AAAAATTG,0.117
24,CGGAGTTC,-0.106
25,AGAATTTC,0.122

row,Sequence,PBM 8-mer E-score
1,ACAATTTA,0.353
2,ATTTAGAA,0.321
3,TCCCGGAA,-0.126
4,AGTTTTAT,0.351
5,GCGTCAGA,-0.131
6,TATAAAAA,0.371
7,ATATATGC,0.424
8,TGCGGAAA,0.107
9,CCTACCTC,-0.226
10,GAAACAGA,-0.0327
11,GATAAGAA,0.121
12,ACTATATC,0.268
13,GAAAATTA,0.304
14,ATATATCG,0.442
15,GTTTAAAC,0.406
16,ATATTTAC,0.36
17,AGGAGGAA,-0.174
18,ACACAAAT,0.237
19,AGCACAAA,0.0677
20,CAGCTCGG,-0.199
21,ATAATAGC,0.362
22,ATTAATAG,0.426
23,TAGTGAGA,0.0304
24,AATAAAGG,0.228
25,CTCATAAG,-0.122

row,Sequence,PBM 8-mer E-score
1,AAATAACA,0.336
2,GCCCCACC,-0.292
3,GAATTTAA,0.264
4,ACGTAATA,0.29
5,AAATTACT,0.308
6,CGACCCAA,-0.0201
7,AGTTATAA,0.43
8,CATTTAAA,0.386
9,CGTAATAC,0.208
10,AATAGAAG,0.0707
11,AGTATATC,0.259
12,AGTCAGCA,-0.0242
13,ATCCGAGG,-0.119
14,ACCTGTCG,-0.277
15,AAATTAAT,0.426
16,AAATTACG,0.256
17,AACATCCC,2.53e-05
18,ATTATTTA,0.44
19,ACGGTTTC,-0.215
20,CAGCACAA,-0.0547
21,GCCCACGA,-0.205
22,ATAACTGG,0.213
23,AATCTCGA,0.179
24,AGAAGTTC,0.223
25,CATTTATC,0.241

row,Sequence,PBM 8-mer E-score
1,TGTTATAA,0.437
2,GTCGTGAA,-0.22
3,CATTAAGG,0.0854
4,CTCATTAA,0.196
5,AAAGTAAT,0.373
6,ATTTATCG,0.291
7,CGGTACTA,-0.0157
8,ATATGTTG,0.359
9,CTCATAAA,0.0815
10,ATACTAAG,0.272
11,ATAAAAGG,0.119
12,AAAATATC,0.314
13,AATATTTG,0.349
14,GCCTGTCC,-0.241
15,TGTATTAA,0.39
16,TCTTTTAA,0.296
17,CTATTTAC,0.318
18,AATAATGT,0.408
19,ACCCAAAC,0.192
20,GCAATATA,0.414
21,ACTGCGAG,-0.0652
22,AAATGGTC,-0.0709
23,CTTTTGGC,-0.0767
24,AGCTAATC,-0.0533
25,GCCCGCGC,-0.262

row,Sequence,PBM 8-mer E-score
1,AAAATAAG,0.331
2,ACAAATAG,0.268
3,CTTTATAC,0.264
4,CCCTAAGG,-0.289
5,ACCTCTAC,-0.178
6,ACTGGATA,0.12
7,AGCAGACG,-0.169
8,ATAAATGC,0.279
9,AGTAATGG,0.124
10,AAAATACC,0.265
11,AAGCGGTG,-0.19
12,GCATTAAC,0.114
13,ATACTGGG,0.00507
14,CATATTTC,0.26
15,AGATTATA,0.39
16,TGATGGAA,0.0193
17,CAGTGTCC,-0.176
18,ATTATATC,0.444
19,GCCAGAAC,-0.0482
20,CCACCTCG,-0.129
21,CATAACAA,0.0795
22,GAGTATAA,0.273
23,CAATATGA,0.244
24,CGGGAAAG,-0.177
25,CCTTAATA,0.298

row,Sequence,PBM 8-mer E-score
1,CACAATAA,0.351
2,ACAACAAC,0.216
3,ATAATAAG,0.43
4,ATATTACG,0.299
5,ACATGTAC,0.243
6,CCTGGTAA,-0.0325
7,AATTTATG,0.273
8,GGGTAGCA,-0.213
9,GTTTACTA,0.147
10,GCATTTTA,0.177
11,AACTTATA,0.415
12,AAAAGTTT,0.352
13,AGGGTACC,-0.343
14,CTTATTCC,0.221
15,TACTTAAA,0.302
16,ATATACTC,0.364
17,AAATATCC,0.253
18,ACTTTATA,0.39
19,AAGTTAAA,0.411

# Reference: the supplement of paper PMC4466236
